This is a sample that favours compounds with a hit; in the whole collection about 12% have one here.
G9a block: inhibitors of human histone lysine methyltransferase G9a; Potency, µM (doses to about 102 µM), for the others: at the highest dose activity, negative = inhibition, usual class: inhibitors; actives 8.8% (n = 350,000); G9a H3K9 monomethylation, AlphaScreen, 2 h; Q96KQ7; also: potency is read from the fitted curve at half-maximal effect; % is scaled to controls: 0 for no effect and ±100 for the full control effect; nearly all actives have a fitted effect of over 75% in size
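Compounds were preincubated with 20 nM G9a for 15 min, after which biotinylated H3K9 peptide (500 nM) and SAM (20 uM) started a 2 h room-temperature reaction. Monomethylated product was quantified by antibody-based AlphaScreen chemiluminescence.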
BAZ2B block: blocks human BAZ2B. AID 504333. Q9UIF8. Potency, µM (top dose mostly 114 µM), for the others: at the top dose activity change, negative = inhibition, usual class: inhibitors. AlphaScreen BAZ2B-H3K14Ac peptide displacement. actives 4.4% (n = 360,000); also: potency is read from the fitted curve at half-maximal effect; % is scaled to controls: 0 for no effect and ±100 for the full control effect; nearly all actives have a fitted effect of over 60% in size
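AlphaScreen displacement: compounds (up to 110uM) incubated 30 min at room temperature with a preformed 50 nM BAZ2B/50 nM biotinylated H3K14Ac peptide complex in PBS pH 7.4 with Tween-20. Donor and acceptor beads at 10 ug/mL final added, 20 min light-protected before reading.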
HP1b binding inh: inhibitors of HP1-beta chromodomain binding to methylated histone tails. AlphaScreen HP1-beta / biotin-H3K9me3 peptide binding. Potency, µM (highest dose often 114 µM), for inactives: at the highest dose activity change, negative = inhibition, actives largely listed as inhibitors. P83916. actives 0.56% (n = 390,000); also: potency is read from the fitted curve at half-maximal effect; nearly all actives have a fitted effect of over 70% in size
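AlphaScreen: HP1-beta (50 nM) preformed 30 min with biotin-H3(1-18)K9me3 peptide (50 nM) in PBS pH 7.4, 0.01% Tween-20. Compound added for 30 min at RT, then streptavidin donor/nickel chelate acceptor beads (10 ug/mL) for 30 min.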
JMJD2A Tudor: blocks the human JMJD2A Tudor domain | O75164 | AlphaScreen JMJD2A-Tudor / H3K4me3 peptide binding | Potency, µM (top dose mostly 114 µM), inactives show at the top dose activity change, negative = inhibition, hits mostly inhibitors | actives 4.4% (n = 390,000); also: potency is read from the fitted curve at half-maximal effect; % is scaled to controls: 0 for no effect and ±100 for the full control effect; nearly all actives have a fitted effect of over 50% in size
PI5P4Ka inh: PI5P4K alpha (human) kinase inhibition; P48426; PI5P4Kalpha enzyme, ADP-Glo luminescence, 60 min; hits give low values; max response, %; actives 1.2% (n = 330,000); active = max response of -50% or lower; inconclusive = between -30% and -50%; inactive = -30% or higher; also: value at the top dose of about 77 µM; % is scaled to controls: 0 for no effect and ±100 for the full control effect
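PI5P4Kalpha ADP-Glo assay; 5 microM ATP final; 60 min RT reaction; HEPES pH 7.4/EGTA/CHAPS, 5% DMSO; controls lacking substrate or enzyme; luminescent end-point.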
PLK1 PBD block: blocks phosphopeptide binding to human PLK1 polo-box domain. P53350. Plk1 PBD binding of FITC phosphopeptide, fluorescence polarization. Potency, µM, without a hit: max response, negative = inhibition, actives largely listed as inhibitors. actives 2.8% (n = 360,000); also: potency is read from the fitted curve at half-maximal effect; series mostly up to about 57 µM; % is scaled to controls: 0 for no effect and ±100 for the full control effect; nearly all actives have a fitted effect of over 65% in size
Target sequence (P53350 whole entry, looked up, the tested form may be a part): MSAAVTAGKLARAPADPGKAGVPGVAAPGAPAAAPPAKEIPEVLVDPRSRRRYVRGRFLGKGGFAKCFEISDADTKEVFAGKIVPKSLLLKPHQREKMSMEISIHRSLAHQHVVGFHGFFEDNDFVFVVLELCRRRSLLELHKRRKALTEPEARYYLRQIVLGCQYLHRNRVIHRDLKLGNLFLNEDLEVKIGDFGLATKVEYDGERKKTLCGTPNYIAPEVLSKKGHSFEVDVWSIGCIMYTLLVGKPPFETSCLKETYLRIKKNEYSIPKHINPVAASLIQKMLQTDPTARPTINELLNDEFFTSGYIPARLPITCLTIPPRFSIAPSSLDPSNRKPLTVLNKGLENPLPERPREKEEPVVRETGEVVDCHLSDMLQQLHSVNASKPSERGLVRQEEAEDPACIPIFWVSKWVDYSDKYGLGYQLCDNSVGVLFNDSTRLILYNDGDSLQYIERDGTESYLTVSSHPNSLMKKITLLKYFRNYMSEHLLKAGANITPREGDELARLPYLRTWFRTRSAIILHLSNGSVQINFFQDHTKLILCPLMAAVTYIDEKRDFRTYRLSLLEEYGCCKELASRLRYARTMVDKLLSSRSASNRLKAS
Numbers without * were called inactive; ? = inconclusive; nt = not tested or not shown; [ ] = another dose, or the depositor's remark. Unless noted, calls follow the shape of the dose curve; as a rule, active = well fitted curve in the direction sought with a large enough effect; inconclusive = small, poorly fitted or top-dose-only effect, or another doubt; inactive = no such curve, though single readings can be large; an effect the other way counts as inactive or inconclusive.

SMILES | G9a block | BAZ2B block | HP1b binding inh | JMJD2A Tudor | PI5P4Ka inh | PLK1 PBD block
Cc1ccc(-c2ccc(=O)n(CC(=O)Nc3ccc(C(C)C)cc3)n2)cc1 | -29.7%[59 µM] | -2.2% | 36.8% | -8.5% | nt | nt
CCCCNC(=O)c1cccc(-n2c(C)nc3cccnc32)c1 | 5.3%[59 µM] | 0.6% | 42.7% | 13.8% | nt | nt
COc1ccc(N2CCCn3c2nc2c3c(=O)n(CCCc3ccccc3)c(=O)n2C)cc1 | 10µM* | ? | nt | nt | nt | nt
CC(C)CC(=O)N1CCN(Cc2ccc(C(F)(F)F)cc2)CC1 | nt | ? | ? | 28.2µM* | -0.8 | 9.2%
NS(=O)(=O)c1ccc(CCNC(=O)c2cnc(Cl)c(Cl)c2)cc1 | -8.6% | 1.5% | -8.5% | -10.0% | -15.9 | -10.0%
O=C(NCc1ccccc1Cl)c1ccc2c(c1)NC(=O)C(CS(=O)(=O)Cc1ccc(F)cc1Cl)N2 (stereo not drawn) | ? | -17.5% | -12.9% | -15.9% | nt | nt
CCc1ccc(NC(=O)C(C)OC(=O)c2cccc(S(=O)(=O)N3CCc4ccccc4C3)c2)cc1 (stereo not drawn) | 7.94µM* | 15.0% | 28.4% | -18.9% | 5.4 | -5.5%
CCCn1c(SCc2nc(-c3ccc(OC)cc3OC)no2)nnc1-c1ccc(Cl)cc1 | -50.7%[59 µM] | ? | 9.3% | -27.1% | nt | nt
Cc1ccc(F)c(S(=O)(=O)NC(=O)C2(C)CCN2C(=O)Cc2cc(F)ccc2F)c1 (stereo not drawn) | nt | nt | nt | nt | 2.2 | -1.5%
Cc1n[nH]c(=O)c2c(NC(=O)COC(=O)/C=C/c3cccc(C(F)(F)F)c3)oc(C)c12 | 10µM* | 6.5% | 40.0% | -20.0% | 2.7 | -16.9%
N=C1/C(=C/c2cccs2)C(=O)N=C2SN=C(SCc3ccccc3)N12 | -7.8%[12.7 µM] | ? | -5.0% | ? | -24.9 | 26.7µM*
Cc1cccc(C(=O)OCC(=O)N(CC(C)C)c2c(N)n(Cc3ccccc3)c(=O)[nH]c2=O)c1C | ? | 12.0% | 7.0% | -6.9% | 10.9 | 1.1%
Cc1ccc(N2CC(C(=O)N3CCC(C(=O)Nc4nnc(C(C)C)s4)CC3)CC2=O)cc1 (stereo not drawn) | 44.7µM* | 11.8% | -13.5% | -4.0% | -8.6 | -14.6%
Cc1ccc2nc(-c3ccc(O)cc3)c(Nc3ccc4c(c3)OCCO4)n2c1 | 8.91µM* | -12.6% | 41.9% | -12.0% | -4.4 | -10.6%
Brc1ccc2nc(-c3ccco3)c(Cc3ccccc3)n2c1 | nt | nt | nt | nt | ? | -29.2%
CCCCNC(=O)C1CCN(S(=O)(=O)c2cc(Br)cc3c2N(C(=O)CC)CC3)CC1 | -0.8%[59 µM] | -1.7% | 9.3% | -16.4% | nt | nt
Oc1c(C(c2ccccn2)N2CCCCC2)cc(Cl)c2cccnc12 (stereo not drawn) | 7.08µM* | 7.94µM* | ? | 22.4µM* | -25.4 | 29.9µM*
CC1Cc2ccccc2N1c1ncnc2c1nnn2Cc1ccccc1Cl (stereo not drawn) | 28.9%[59 µM] | 21.0% | 1.5% | 9.6%[11.4 µM] | -0.4 | 26.7µM*
COC(=O)C1=C(O)/C(=C\c2ccc(OCC(=O)Nc3ccccc3OC)cc2)N=C1C | 16.9% | -21.9% | 19.4% | ? | ? | 21.2µM*
CC(Oc1ccccc1F)C(=O)NNC(=O)Cc1ccc(S(=O)(=O)N2CCOCC2)s1 (stereo not drawn) | nt | nt | 36.9% | -17.0% | -9.8 | -3.4%
CC(C)C[C@H]1CNC(=S)N1C[C@H]1CCCN1C[C@H](Cc1ccc(O)cc1)N1C[C@H](CC(C)C)N(CCc2ccccc2)C1=S | nt | nt | nt | nt | -0.1 | 6.1%
Cc1nnc(SCc2nc3sc(C(=O)O)c(C)c3c(=O)[nH]2)s1 | nt | -37.6% | 2.6% | 31.6µM* | -61.7* | -21.3%
COc1ccc(NC(=O)Cn2c([N+](=O)[O-])cnc2C)c(OC)c1 | nt | nt | nt | nt | -7.1 | -12.0%
